# Bioassay records from PubChem.
# Sampled rows, rich in hits. Any-hit rate of the full collection: about 2.8%.
# ATXN viability: viability counter-screen for ATXN expression inhibitors; S2 cells (HEK-293 line with an ATXN2-luciferase reporter) viability, CellTiter-Fluor protease fluorescence, 24 h; AID 651635; Potency, µM (doses to about 56.7 µM), usual class: cytotoxic; 400,000 compounds, 0.49% hits; also: nearly all actives have a fitted effect of over 40% in size
# HepG2 tox: counter-screen for TGF-b inhibitors: cytotoxicity in HepG2 cells. HepG2 CAGA-GFP viability, ATP luminescence, 18 h. Potency, µM (doses to about 46.1 µM), hits mostly cytotoxic. 410,000 compounds, 0.76% hits
#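 HepG2 CAGA-GFP cells (1000/well, DMEM with 1% FBS) received compound, then TGF-beta at 500 pg/mL final, and were incubated 18 hours at 37 degrees C. Viability was read by CellTiter-Glo luminescence. Media-only wells were set as complete cell-killing and DMSO as no toxicity.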
# HTT ATP protect: protects HTT-Q103 PC12 cells, measured by ATP; PC12 HTT-Q103 induced, cytoprotection, ATP luminescence, 40 h; Potency, µM (titrated, usually from 56.4 µM), hits mostly activators; AID 1471; 230,000 compounds, 0.14% hits; also: nearly all actives have a fitted effect of over 45% in size
#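 Compounds added alongside 100 nM tebufenozide, which induces toxic Q103 huntingtin exon 1-GFP in stable PC12 cells; surviving cells quantified by luminescent ATP measurement. Medium: phenol red-free DMEM, 5% equine and 5% calf serum.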
# HTT aggregate: reduces HttQ103-GFP aggregates in PC12 cells. PC12 HttQ103-GFP aggregates, Acumen cytometry, 40 h. Potency, µM (titrated, usually from 46.1 µM), hits mostly inhibitors. 220,000 compounds, 1.1% hits. AID 1688; also: nearly all actives have a fitted effect of over 60% in size
#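 Multiplexed with ATP-based cell death, this channel scores GFP aggregates in PC12 cells expressing inducible HTTex1-Q103-GFP. Induction used 100 nM tebufenozide; compounds were tested in concentration series.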
# ATXN2 expr inh: inhibitors of ATXN2 expression | AID 1745845 | 360,000 compounds, 0.72% hits | Potency, µM (doses to about 57 µM), most hits filed as inhibitors | HEK-293 ATXN2-luciferase reporter, luminescence, 24 h; also: nearly all actives have a fitted effect of over 55% in size
#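 qHTS (up to 57 uM final) was run with 24 h compound exposure of reporter cells at 37 °C. Each well was multiplexed: SteadyGlo luminescence measured ATXN2-luciferase expression after a fluorogenic Gly-Phe-AFC viability readout (25 uM final).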
# TGFb inhibitor: inhibitors of TGF-b signaling. HepG2 CAGA-GFP TGF-b/SMAD3 reporter, GFP fluorescence, 18 h; TGF-beta stimulated, 500 pg/mL final. Potency, µM (top dose mostly 46.1 µM), usual class: inhibitors. 410,000 compounds, 1.2% hits. AID 588855; also: nearly all actives have a fitted effect of over 65% in size
#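 Read-out: total well GFP (ex488/em500-530) summed from mean per-cell fluorescence. Cells: HEPG2 CAGA-GFP, 1% FBS DMEM, 18 h at 37 degrees C with 500 pg/mL final TGF-beta. Unstimulated wells served as the full-inhibition control; stimulated DMSO wells = 0%.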
# A number is an active result; 0 = inactive; ? = inconclusive; - = no result shown; ! = a repeat was not active; [ ] = another dose, or the depositor's remark. Calls follow the shape of the dose curve; as a rule, active = well fitted curve in the direction sought with a large enough effect; inconclusive = small, poorly fitted or top-dose-only effect, or another doubt; inactive = no such curve, though single readings can be large; an effect the other way counts as inactive or inconclusive.
SMILES,ATXN viability,HepG2 tox,HTT ATP protect,HTT aggregate,ATXN2 expr inh,TGFb inhibitor
COc1cccc2c1C(=O)c1c(O)c3c(c(O)c1C2=O)CC(O)(C(C)=NO)CC3OC1CC(N)C(O)C(C)O1 (stereo unspecified),?,0,-,-,1.6µM,6.3µM
CC(C)=CCCC1(C)C=Cc2c(O)c3c(c(CC=C(C)C)c2O1)OC12C(CC4CC1C(C)(C)OC2(C/C=C(/C)C(=O)O)C4O)C3=O (stereo unspecified),-,-,3.16µM,-,-,-
Cn1c(O)c(C=NC2CC3CCC2(C)C3(C)C)c(=O)[nH]c1=O (stereo unspecified),0,0,0,0,0,0
C=CCN1C[C@@H](C)N([C@H](c2ccc(C(=O)N(CC)CC)cc2)c2cccc(OC)c2)C[C@H]1C,-,-,0[1.9 µM],-,-,-
CN1CC[C@]23c4c5ccc(O)c4O[C@H]2[C@@H](O)CC[C@H]3[C@H]1C5,0,-,-,-,0,-
C/C(=N\NC(N)=S)C12CC3CC(CC(C3)C1)C2,16µM,0,3.2µM,0,?,11µM
CC(C)n1cc2c3c(cccc31)[C@@H]1C[C@H](C(=O)O[C@@H](C)[C@H](C)O)CN(C)[C@H]1C2,-,-,0[1.9 µM],-,-,-
Cc1onc(-c2ccccc2Cl)c1C(=O)NCc1ccccn1,0,0,0[0.074 µM],0.89µM,0,0
CC(=O)Nc1ccc(OC[C@](C)(O)C(=O)Nc2ccc([N+](=O)[O-])c(C(F)(F)F)c2)cc1,-,-,-,-,0,-
COc1ccc(CN2CCN(C(=O)COc3ccccc3)CC2)c(OC)c1,0,0,-,-,0,0
O=C(Nc1ccc(Br)cc1)c1cc(Br)cc(Br)c1O,?,-,0,?,?,-
COc1ccc(OCC(=O)N2CCN(Cc3cccc(OC)c3OC)CC2)cc1,-,0,-,-,-,0
CC(C)[C@@]1(NC(=O)[C@@H]2C[C@H]3c4cccc5[nH]cc(c45)C[C@@H]3N(C)C2)O[C@@]2(O)[C@H]3CCCN3C(=O)[C@@H](Cc3ccccc3)N2C1=O,-,-,0,-,-,-
C[C@@]12CC[C@H]3[C@H](CCC4=CC(=O)CC[C@H]43)[C@H]1CC[C@H]2OC1(O)C(=O)c2ccccc2C1=O,-,-,0[10 µM],-,-,-
CC1CC(C)CC(C)C(O)C(C#N)=CC=CCC(C2CCCC2C(=O)O)OC(=O)CC(O)C(C)C1 (stereo unspecified),?,0,-,-,0.75µM,?
O=C1CCC[C@@H]2[C@H]3CCCN4CCC[C@@H](CN12)[C@@H]34,-,-,-,-,0,-
C=C1C(=O)OC2CC3(C)OC3CCC(C)=CC(OC(C)=O)C12 (stereo unspecified),-,0,-,-,?,18µM
O=C(O)c1cc[c]([Hg][S]c2ncnc3nc[nH]c23)cc1,-,-,0[10 µM],-,-,-
Cc1cc(C)cc(N2C(=O)NC(=O)/C(=C\C=C\c3ccco3)C2=O)c1,?,0,0[10 µM],?,?,?
CC(C)(C)[C@]1(O)C[C@@H]2OC(=O)C[C@@]23C(=O)O[C@@H]2OC(=O)[C@H](O)C213 (stereo partly specified),-,-,-,-,0,-
Nc1ccccc1C(=O)OCC(O)CO (stereo unspecified),0,-,-,-,0,-
CN1C2CCC(C)(C)C1CC(OC(=O)C(O)(c1cccs1)c1cccs1)C2 (stereo unspecified),0,-,-,-,0,-
COc1cccc(Cn2c(-c3cccs3)noc2=O)c1,0,0,0[10 µM],0,0,0
O=c1ccc2cc(O[C@@H]3O[C@@H](CO)[C@@H](O)[C@@H](O)[C@H]3O)c(O)cc2o1,-,-,0,-,-,-
Fc1ccc([C@@H]2CCNC[C@H]2COc2ccc3c(c2)OCO3)cc1,28µM,11µM!,-,-,32µM!,?
SMILES,ATXN viability,HepG2 tox,HTT ATP protect,HTT aggregate,ATXN2 expr inh,TGFb inhibitor
Cc1c(Cl)ccc2sc(N3CCN(C(=O)CCS(=O)(=O)c4ccc(F)cc4)CC3)nc12,0,0,-,-,0,8.9µM
O=C(Nc1ccc(Oc2ccc(Cl)cc2)c(Cl)c1)c1cc(I)cc(I)c1O,0,0,0,12.6µM,0,0
O=P(O)(OP(=O)(O)c1ccccc1)c1ccccc1 (tested in a mixture with another compound),-,-,0[10 µM],-,-,-
CN(C)c1ccc(N=O)cc1,-,0,0,-,-,5µM
Fc1ccc(CNCCc2ccc3c(c2)OCO3)cc1,-,0,-,-,-,0
Oc1cc[c]([Hg][Cl])cc1,3.2µM,-,0,2.5µM,-,-
CCOc1ccc(N2C(=O)/C(=C\c3cccs3)C(=O)NC2=S)cc1,35µM,0,0,0,32µM,?
Cc1cnc(SCc2ccccn2)nc1C1CCCN(C(=O)c2cccc(-c3cccc(F)c3)c2)C1 (stereo unspecified),31.6µM,-,-,-,-,-
CCN1CCN(C(=O)Cc2ccc(Nc3ncc(F)c(Nc4ccc(C(=O)Nc5ccccc5Cl)cc4)n3)cc2)CC1,-,-,-,-,24µM,-
O=C(COc1ccccc1)N1CCN(Cc2c[nH]c3ccccc23)CC1,?,0,0,16µM,0,?
CCOC(=O)c1ccc(N2C(=O)c3n[nH]c(-c4cccs4)c3C2c2ccc(OC)cc2OC)cc1 (stereo unspecified),0,0,-,-,0,5µM
CCCCn1c(O)c(C=NC2CC3CCC2(C)C3(C)C)c(=O)[nH]c1=O (stereo unspecified),0,0,0[10 µM],13µM,0,0
Cc1c(CCNS(=O)(=O)c2ccccc2)sc2nc(-c3ccc(Cl)cc3)nn12,-,0,-,-,-,13µM
CC[C@H]1CN2CC[C@@H]1C[C@@H]2[C@H](O)c1ccnc2ccccc12,-,-,0,-,-,-
CCNC1(c2cccs2)CCCCC1=O (stereo unspecified),0,-,-,-,-,-
COc1ccc(CC(N)c2csc(NC(=O)Nc3ccccc3Oc3ccccc3)n2)cc1 (stereo unspecified),-,10µM,-,-,?,?
Cc1ccc(N2C(=O)NC(=O)/C(=C/C=C/c3ccco3)C2=O)cc1,?,0,0[10 µM],?,?,11.2µM
Cc1ccc(O)cc1 (tested in a mixture with another compound),-,-,0[10 µM],-,-,-
CCc1ccc(N2C(=O)NC(=O)/C(=C\C=C\c3ccco3)C2=O)cc1,10µM,0,0[10 µM],0[9.22 µM],-,?
CC(C)(C)CC(C)(C)c1ccc(O)cc1,35.5µM!,-,0,0,?,-
N#CS.N=C=S.N=C=S.[Cu].[NH2-].[NH2-].[NH2-].[NH2-].c1ccc2ncccc2c1,-,-,0[10 µM],-,-,-
CC(=NCc1ccco1)c1c(O)n(C)c(=O)n(C)c1=O,0,0,0[0.074 µM],15.8µM,0,0
C=C(C)[C@@H]1CN[C@H](C(=O)O)[C@H]1CC(=O)O,-,-,0[1.9 µM],-,-,-
CCc1ccc(NP(=O)(Oc2ccccc2F)Oc2ccccc2F)cc1,0,0,0[10 µM],?,0,17.8µM
O=S(=O)(Cl)c1ccccc1,-,-,0,-,-,-
CN1CCc2nc3sc(C#N)c(N)c3c(-c3cccs3)c2C1,0,0,12.6µM,0,0,0
